DRD3 antagonist = antagonists of human D3 dopamine receptor | 360,000 tested, 2.5% active | D3R cells, DiscoveRx beta-arrestin luminescence, antagonist mode; hits give low values | max response, negative = inhibition, % | P35462; in the data active = max response below about -50%; inconclusive = no clear call, values can overlap the other calls; also: % is scaled to controls: 0 for no effect and ±100 for the full control effect
Target sequence (P35462 whole entry, looked up): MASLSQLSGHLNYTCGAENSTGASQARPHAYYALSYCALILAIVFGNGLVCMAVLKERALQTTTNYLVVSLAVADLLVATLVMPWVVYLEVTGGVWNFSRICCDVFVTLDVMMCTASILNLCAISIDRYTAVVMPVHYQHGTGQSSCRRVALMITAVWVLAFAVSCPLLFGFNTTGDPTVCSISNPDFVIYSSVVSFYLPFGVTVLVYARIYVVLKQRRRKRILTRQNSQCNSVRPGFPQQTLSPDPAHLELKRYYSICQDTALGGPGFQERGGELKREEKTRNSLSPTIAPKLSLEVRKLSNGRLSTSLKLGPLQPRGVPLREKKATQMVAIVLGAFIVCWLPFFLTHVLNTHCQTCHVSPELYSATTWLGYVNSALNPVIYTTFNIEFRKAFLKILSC
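Cells expressing the human receptor were seeded at 1500 cells/well, incubated overnight at 37 degrees C in 5% CO2, then exposed to library compounds with dopamine controls for 90 minutes at 37 degrees C before luminescent detection.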
ATXN viability = cell viability loss in ATXN counter-screen; S2 cells (HEK-293 line with an ATXN2-luciferase reporter) viability, CellTiter-Fluor protease fluorescence, 24 h; Potency, µM (titrated, usually from 56.7 µM), usual class: cytotoxic; 400,000 tested, 0.49% active; AID 651635; also: potency is read from the fitted curve at half-maximal effect; nearly all actives have a fitted effect of over 40% in size
HepG2 tox = counter-screen for TGF-b inhibitors: cytotoxicity in HepG2 cells; 410,000 tested, 0.76% active; HepG2 CAGA-GFP viability, ATP luminescence, 18 h; Potency, µM (highest dose often 46.1 µM), for the others: at the top dose activity change, negative = cytotoxicity, usual class: cytotoxic; also: potency is read from the fitted curve at half-maximal effect
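CellTiter-Glo luminescence gave cytotoxicity after 18 hours at 37 degrees C. The cells were HepG2 CAGA-GFP in 1% FBS DMEM, stimulated with 500 pg/mL TGF-beta after compound addition. %Activity was normalised to no-cell wells (complete cell-killing) and DMSO (no toxicity), and curves were fitted and classified.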
TGFb SMAD3 inh = blocks TGF-b signaling; Potency, µM (top dose mostly 46.1 µM), without a hit: at the highest dose activity, negative = inhibition, hits mostly inhibitors; HepG2 CAGA-GFP TGF-b/SMAD3 reporter, GFP fluorescence, 18 h; TGF-beta stimulated, 500 pg/mL final; 410,000 tested, 1.2% active; also: potency is read from the fitted curve at half-maximal effect; % is scaled to controls: 0 for no effect and ±100 for the full control effect; nearly all actives have a fitted effect of over 65% in size
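Inhibition of TGF-beta-driven CAGA-GFP reporter expression in HEPG2 cells is measured by cellular GFP fluorescence after 18 h stimulation with 500 pg/mL recombinant TGF-beta in 1% FBS medium at 37 degrees C.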
ATXN2 expr inh = reduces ATXN2 reporter expression in HEK-293 cells; HEK-293 ATXN2-luciferase reporter, luminescence, 24 h; Potency, µM (titrated, usually from 57 µM), for the others: top-dose activity change, negative = inhibition, usual class: inhibitors; 360,000 tested, 0.72% active; AID 1745845; also: potency is read from the fitted curve at half-maximal effect; % is scaled to controls: 0 for no effect and ±100 for the full control effect; nearly all actives have a fitted effect of over 55% in size
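ATXN2-luciferase reporter cells (luciferase flanked by upstream and downstream ATXN2 gene portions) were treated 24 h at 37 °C with compounds at up to 57 uM. SteadyGlo luminescence gave expression; GF-AFC fluorescence gave viability.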
DRD3 agonist = D3 dopamine receptor (human) agonism; P35462; D3R DiscoveRx beta-arrestin cells, luminescence, 90 min; max activation, %; 410,000 tested, 0.58% active; in the data active = max activation above about 30%; also: 0% is about no effect
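Agonist mode: compounds and dopamine controls were applied to plated cells for 90 min at 37 degrees C after an overnight attachment at 1500 cells/well. Luminescent read-out followed 30 - 60 minutes at room temperature with DiscoveRx detection reagent.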
Active calls of the source: *; [ ] = remark or other dose. Compounds with a hit are over-represented: about 4.7% of the library has one in this group of screens. Unless noted, calls follow the shape of the dose curve; as a rule, active = well fitted curve in the direction sought with a large enough effect; inconclusive = small, poorly fitted or top-dose-only effect, or another doubt; inactive = no such curve, though single readings can be large; an effect the other way counts as inactive or inconclusive.

For COc1ccc(C2C(C(=O)c3sc(C)nc3C)=C(O)C(=O)N2CCN2CCOCC2)cc1 (configuration not stated) the results were DRD3 antagonist inconclusive, ATXN viability inactive, HepG2 tox 4%, TGFb SMAD3 inh -6%, ATXN2 expr inh 5% and DRD3 agonist -19.
Cc1ccc(S(=O)(=O)N2CCCN(c3nc(-c4cccs4)nc4ccccc34)CC2)cc1 was read as HepG2 tox -36% and TGFb SMAD3 inh inconclusive.
`Oc1ccc(CN2CCCCC2)nc1-c1ccccc1` gave DRD3 antagonist -52*, ATXN viability inactive, HepG2 tox -1%, TGFb SMAD3 inh -5%, ATXN2 expr inh -4% and DRD3 agonist 13.
`O=C(Cn1c(=O)n(-c2ccc(F)cc2)c(=O)c2sc3ccccc3c21)N1CCCC1` gave ATXN viability inconclusive, HepG2 tox -12%, TGFb SMAD3 inh inconclusive, ATXN2 expr inh -14% and DRD3 agonist -3.
For O=C(/C=C/c1ccccc1)NC(NC(=S)Nc1cc(Cl)ccc1Cl)C(Cl)(Cl)Cl (configuration not stated) the results were DRD3 antagonist inconclusive, ATXN viability inconclusive, HepG2 tox -7%, TGFb SMAD3 inh 2.2µM*, ATXN2 expr inh inconclusive and DRD3 agonist -26.
Screening O=C(CN1C2=NCCCN2c2ccccc21)c1ccc([N+](=O)[O-])cc1 returned DRD3 antagonist -4, ATXN viability inactive, HepG2 tox 16µM*, TGFb SMAD3 inh inconclusive, ATXN2 expr inh inconclusive and DRD3 agonist 0.
CC(=O)Nc1ccc(Sc2ccc([N+](=O)[O-])o2)cc1 was read as DRD3 antagonist -74*, ATXN viability inconclusive, HepG2 tox 20µM*, TGFb SMAD3 inh inconclusive, ATXN2 expr inh inconclusive and DRD3 agonist -26.
`CC(C)c1ccc(/C=N/NC(=O)c2ccccn2)cc1` gave DRD3 antagonist -20, ATXN viability inactive, HepG2 tox -22%, TGFb SMAD3 inh 3%, ATXN2 expr inh 13µM* and DRD3 agonist 1.
CCOC(=O)Cc1nn(Cc2nc(-c3ccc(C#N)cc3)cs2)c(=O)c2ccccc12 was read as DRD3 antagonist 19, ATXN viability inconclusive, HepG2 tox -77%, TGFb SMAD3 inh -26%, ATXN2 expr inh inconclusive and DRD3 agonist 31*.
Screening CCOC(=O)c1ccc(C#Cc2ccc3c(c2)C(C)(C)CCS3)nc1 returned ATXN viability inactive, ATXN2 expr inh inconclusive and DRD3 agonist -4.
`COc1ccc(O)c(CN2CCC3(CCC(CNC(=O)c4ccco4)O3)CC2)c1` (configuration not stated) gave ATXN viability inactive.
Screening CCOC(=O)[C@@](C)(N)Cc1ccc(O)c(O)c1 returned ATXN viability inconclusive, ATXN2 expr inh -26% and DRD3 agonist 2.
Screening Cc1cc(N2CCOCC2)ccc1/C=C\[N+](=O)[O-] returned DRD3 antagonist 8, ATXN viability inconclusive, HepG2 tox 18µM*, TGFb SMAD3 inh 11µM*, ATXN2 expr inh inconclusive and DRD3 agonist -1.
Screening Cc1ccc(CN2[C@H]3CCCC[C@@H]3OCCS2(=O)=O)cc1 returned HepG2 tox 8% and TGFb SMAD3 inh -3%.
`Cc1ccccc1NC(=O)Cc1nc(COC(=O)c2ccc(S(C)(=O)=O)c([N+](=O)[O-])c2)cs1` gave DRD3 antagonist -73*, ATXN viability inconclusive, HepG2 tox -79%, TGFb SMAD3 inh 13µM* and DRD3 agonist -5.
`CC(C)c1ccc(NC(=O)c2cc(S(=O)(=O)NC3CCCCC3)ccc2F)cc1` gave ATXN viability inconclusive, HepG2 tox 13µM*, TGFb SMAD3 inh inconclusive, ATXN2 expr inh inconclusive and DRD3 agonist 2.
For CCOC(=O)c1ccccc1NC(=O)Cn1ccn2nc(-c3ccc(OCC)cc3)cc2c1=O the results were ATXN viability inactive, HepG2 tox 1%, TGFb SMAD3 inh 19%, ATXN2 expr inh 6% and DRD3 agonist 2.
For Cc1ccc2c(c1)c(=O)c1ccccc1n2CCCC(=O)Nc1ccc(C)c(F)c1 the results were HepG2 tox -17%, TGFb SMAD3 inh 6.3µM*, ATXN2 expr inh 0% and DRD3 agonist 0.
Cc1cccc(Cn2c(Cc3ccccc3)nc3ccccc32)c1 was read as DRD3 antagonist 36, ATXN viability inconclusive, HepG2 tox -85%, TGFb SMAD3 inh -11%, ATXN2 expr inh -1% and DRD3 agonist 7.
Screening Cc1ccc(N(CC(O)CN2CCOCC2)S(=O)(=O)c2ccc3ccccc3c2)cc1 (configuration not stated) returned DRD3 antagonist 0, ATXN viability inactive, HepG2 tox -13%, TGFb SMAD3 inh -2%, ATXN2 expr inh -4% and DRD3 agonist 3.
Cc1ccc(S(=O)(=O)N2CCC(C)CC2)cc1 was read as DRD3 antagonist 4, ATXN viability inactive, HepG2 tox -26%, TGFb SMAD3 inh -18%, ATXN2 expr inh -33% and DRD3 agonist 8.
Cc1ccc(Oc2c(C(F)(F)F)oc3cc(OCC(=O)NC4CCCCC4)ccc3c2=O)cc1 was read as ATXN viability inactive, HepG2 tox 0%, TGFb SMAD3 inh -8%, ATXN2 expr inh 9% and DRD3 agonist 1.
`CC(=O)Nc1ccc(/C=C/c2ccnc3ccccc23)cc1` gave HepG2 tox -24% and TGFb SMAD3 inh 18%.
Screening COc1cccc(/C=C2/Sc3ccc(C(=O)NCCN4CCCCCC4)cc3NC2=O)c1 returned DRD3 antagonist -19, ATXN viability inconclusive, HepG2 tox 16µM*, TGFb SMAD3 inh 10µM* and DRD3 agonist 2.
Screening COc1ccc(CC(=O)Nc2sc3c(c2C(=O)Nc2cccc(Cl)c2)CCCCC3)cc1 returned HepG2 tox 18µM*, TGFb SMAD3 inh inconclusive, ATXN2 expr inh inconclusive and DRD3 agonist 7.
For CC(C)CC(N)c1csc(NC(=O)NCCc2ccccc2)n1 (configuration not stated) the results were DRD3 antagonist 24, ATXN viability inactive, HepG2 tox -28%, TGFb SMAD3 inh -3%, ATXN2 expr inh -11% and DRD3 agonist -3.
COc1ccccc1NS(=O)(=O)c1cccc(C(=O)NCC(c2cccs2)N(C)C)c1 (configuration not stated) was read as DRD3 antagonist -85*, ATXN viability inactive, HepG2 tox -20%, TGFb SMAD3 inh -16%, ATXN2 expr inh -15% and DRD3 agonist -18.

Screening results as filed in PubChem BioAssay.
